# Measured values from the supplement of paper PMC3334620.
# Whole data set: some 33,000 sequences, median “E-score (-0.5 to 0.5)” near -0.012, cut for the highest 2% near 0.27. The full list was thinned out, with the highest values kept by preference.
# Target: T1, Vhr1 (UniProt P40522)
# T1 sequence: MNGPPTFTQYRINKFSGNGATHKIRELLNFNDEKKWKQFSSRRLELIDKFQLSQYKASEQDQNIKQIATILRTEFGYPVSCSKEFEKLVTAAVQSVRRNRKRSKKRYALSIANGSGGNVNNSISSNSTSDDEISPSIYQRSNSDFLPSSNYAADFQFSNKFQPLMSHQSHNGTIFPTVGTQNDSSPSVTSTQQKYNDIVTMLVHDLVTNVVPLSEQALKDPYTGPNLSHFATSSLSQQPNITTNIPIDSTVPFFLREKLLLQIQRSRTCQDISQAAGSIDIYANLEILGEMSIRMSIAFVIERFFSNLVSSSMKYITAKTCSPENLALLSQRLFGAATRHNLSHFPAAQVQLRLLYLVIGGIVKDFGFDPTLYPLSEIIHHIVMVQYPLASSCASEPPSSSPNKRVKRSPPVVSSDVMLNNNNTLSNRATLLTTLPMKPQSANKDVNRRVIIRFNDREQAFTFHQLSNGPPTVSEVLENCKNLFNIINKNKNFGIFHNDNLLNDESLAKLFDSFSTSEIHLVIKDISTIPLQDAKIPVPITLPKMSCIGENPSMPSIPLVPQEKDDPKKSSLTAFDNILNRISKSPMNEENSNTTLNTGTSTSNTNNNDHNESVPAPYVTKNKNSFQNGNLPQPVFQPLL
# Assay: PBM E-score (8-mer binding enrichment) (E-score (-0.5 to 0.5)); higher = stronger / more preferred TF binding
# Settings: protein concentration: 200 nM; construct: GST-full length
# Procedure: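 Universal 'all 10-mer' protein binding microarrays (Agilent AMADID 015681) probed with GST-tagged S. cerevisiae TFs (full-length or DBD) made by in vitro transcription/translation (PURExpress), about 100-200 nM. Bound TF was detected with fluorescent anti-GST. Each ungapped 8-mer (which stands for itself and its reverse complement) is scored by the PBM enrichment score (E-score), a modified Wilcoxon-Mann-Whitney statistic from -0.5 to +0.5, computed with the Universal PBM Analysis Suite. Scale: above 0.35 generally sequence-specific binding.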
row,Sequence,PBM E-score
1,CATGACAA,0.0092
2,CTGGACCC,-0.213
3,CCGGAGGC,-0.141
4,GTTGAAAC,-0.0891
5,CAAGTCAC,0.284
6,CTGAGCCA,0.247
7,AGTGGTGC,-0.0378
8,CATGAGAC,0.274
9,CATGGCTC,0.28
10,CTTGATTA,0.0605
11,ACTCCACA,0.277
12,ACGACTGG,0.0415
13,AGGGCCAA,-0.299
14,ACGAGTCA,0.43
15,GACTTGTA,0.0565
16,CTGGGTAC,0.196
17,ATACATAT,0.367
18,TAGTTATA,0.00574
19,AATTGGCT,-0.0912
20,CGTGCTAA,-0.201
21,TAACACGA,0.212
22,AACCATGA,0.351
23,GACTATGC,0.233
24,AGCTCTAA,-0.127
25,AGCCACAT,0.22

row,Sequence,PBM E-score
1,ACTTGCGA,0.0242
2,AGATCCCT,-0.142
3,AAATGCGA,-0.00728
4,CTACTATC,0.277
5,TCGTCGCA,0.111
6,GTAGGGTA,0.0298
7,ACGCTCCC,-0.108
8,GCCCAGAC,-0.15
9,CCTGATGC,-0.0265
10,AGGACTCA,0.376
11,ATTGGCCG,-0.13
12,CACTCCTA,-0.262
13,CGTAATCA,0.273
14,CTATAGGC,-0.243
15,AGTCGGTA,-0.0272
16,CGTCGCGA,0.181
17,CAAATCAA,0.0775
18,CCAGACGC,-0.029
19,CCAGCATA,0.0195
20,ACTATGTA,0.207
21,TAATGGCA,-0.00432
22,AAGCTCCA,0.111
23,AGTAGTAA,0.0586
24,CAACAATG,0.168
25,GCTGACAA,-0.0645

row,Sequence,PBM E-score
1,ACTCACAG,0.325
2,ACGTGACG,-0.137
3,GTGACCCA,0.267
4,TGGTCCAA,-0.0804
5,ATCGTGAC,0.113
6,CGAACCAG,0.0659
7,GTTAACGA,-0.043
8,ATTAATCA,0.217
9,GTGTATCA,0.275
10,CATGGGAC,0.02
11,GCTCCGAC,0.0683
12,GGAATGCA,0.0844
13,ACGTCACC,-0.0531
14,ATTAGCTA,0.0108
15,ATAGGAGA,-0.00333
16,AACTGATC,0.157
17,AACTCATA,0.141
18,ACTCCCTA,0.063
19,ACCCTACC,0.00399
20,AGGCGTGA,0.019
21,ATTACTGC,0.206
22,CCCGACCC,0.123
23,CACAGCCC,-0.0755
24,CGGATCCA,0.298
25,CGTGTCAG,0.037

row,Sequence,PBM E-score
1,ACTCCGAA,0.116
2,CATGATAA,0.108
3,AGACTACT,0.216
4,CGTCACTC,-0.0595
5,CTAGTATA,0.0509
6,CAAAGAGA,-0.299
7,ACGACTCA,0.445
8,ACTGACTA,0.295
9,ACTCCCTG,0.276
10,CGCGCGCA,0.259
11,CACTATGA,0.173
12,AGTCATCA,0.439
13,CATTCACG,-0.114
14,ACGCTCCT,-0.065
15,ACTCACAA,0.286
16,GGGATTTA,-0.29
17,CTACTGAA,0.132
18,AACGCGTC,-0.137
19,CCTGTGGA,-0.166
20,CTGATCGA,0.0718
21,CATGCATG,0.117
22,GATGACCA,0.13
23,AACCCATA,0.271
24,CACACAGC,0.307
25,CGGGTCAG,0.204

row,Sequence,PBM E-score
1,CTTCTTAC,-0.221
2,GGCTAACA,-0.0545
3,GGGCGTGA,0.297
4,AGAATACT,0.0167
5,GCGTTAAA,-0.0751
6,ACCGCGGG,0.312
7,AAAGGTGC,-0.162
8,ACTGGTGG,0.0234
9,ACCTCCAT,0.0255
10,CATAACGA,0.0162
11,ACGTGACA,-0.197
12,ACGTGACT,0.41
13,ACCTTGAT,0.0042
14,CGGTTGAC,-0.0106
15,AGATGGGG,-0.00259
16,AGTGAGTG,0.00138
17,CAATCAAA,-0.008
18,AGTGGGAC,0.0716
19,CGTGATTC,0.326
20,TAACAGAA,-0.069
21,CTGGTATC,0.0298
22,ACAATATG,0.325
23,AAGAGTTG,-0.154
24,CATGGTTC,0.364
25,CGGTCACA,0.0193

row,Sequence,PBM E-score
1,CTGGGTGC,0.123
2,AGTATGAT,0.271
3,CACAGACG,0.104
4,GGACTCCC,0.0918
5,CGAGTCCG,0.286
6,CAGCGAGC,0.135
7,ACTCACCG,0.309
8,ATCACACG,0.102
9,ACGCCTTG,-0.0936
10,CCAGTCAG,0.0854
11,CACCCACC,0.317
12,GCTAGTCA,0.284
13,TCGACCCA,0.166
14,CTGGTTCC,0.0593
15,AAGTCACT,0.209
16,CACAGACA,0.0563
17,ACAATATA,0.221
18,GCCATGAC,0.0961
19,GACCCAGA,0.0388
20,CGCACACA,0.134
21,AGAGTCAC,0.43
22,TACGAAGA,-0.0938
23,AAGAATCA,0.222
24,GACTACCC,0.254
25,CTGTATCA,-0.0153

row,Sequence,PBM E-score
1,GGGACTCA,0.261
2,AACACACT,0.205
3,CATGATGA,0.254
4,ACTAGTCA,0.292
5,CTGAACCA,0.245
6,CGCGCGCC,0.228
7,CACACAGG,0.272
8,GAATCATA,0.397
9,CAAGTAAG,-0.123
10,AGAGTCAA,0.112
11,ATAATACA,0.277
12,AGCAGTCA,0.256
13,ATAATACG,0.0457
14,AATCACGA,0.159
15,TTACCTAA,-0.0877
16,GAAACACA,0.0985
17,CATTTGAA,-0.0815
18,ACACGACA,0.0664
19,ATACTGTA,0.224
20,GAGTCAGC,0.476
21,GATGACAA,-0.00976
22,CTTACCCC,-0.156
